High-throughput results deposited in PubChem BioAssay by National Center for Advancing Translational Sciences (NCATS).
D2 ag-1: activates the human D2 dopamine receptor; P14416; HEK293 T-REx D2 cells, calcium flux agonist mode; activation, % at 2 µM; 340,000 compounds, 0.53% hits;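 active = activation over 3 SD above normal in the single-dose calcium agonist read, cut at about 30% in these data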; also: 0% is about no effect
Target sequence (P14416 whole entry, looked up): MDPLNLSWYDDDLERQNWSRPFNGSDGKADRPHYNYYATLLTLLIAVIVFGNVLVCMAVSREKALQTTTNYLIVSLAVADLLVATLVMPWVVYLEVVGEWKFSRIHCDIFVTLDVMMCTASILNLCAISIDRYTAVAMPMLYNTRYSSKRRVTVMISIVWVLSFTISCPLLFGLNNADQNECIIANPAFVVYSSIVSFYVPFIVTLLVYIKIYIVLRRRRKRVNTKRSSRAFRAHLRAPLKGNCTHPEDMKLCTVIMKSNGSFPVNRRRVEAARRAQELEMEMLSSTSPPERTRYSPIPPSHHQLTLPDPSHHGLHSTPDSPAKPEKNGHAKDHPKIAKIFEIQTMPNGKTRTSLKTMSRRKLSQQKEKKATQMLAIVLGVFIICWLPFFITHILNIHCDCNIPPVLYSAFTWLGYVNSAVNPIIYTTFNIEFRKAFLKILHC
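HEK293 Trex D2 cells, tetracycline-induced, o/n 30 C 5% CO2; no-wash Ca dye, RT 30–90 min; 10-cycle baseline, 23 nl cpd added, kinetic Ca read 180 s; agonist hits = positive Ca response.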
D2 PAM-1: human D2 receptor positive allosteric modulation. 360,000 compounds, 0.23% hits. DiscoveRx D2 beta-arrestin cells, luminescence, 90 min; 100% = 57 uM dopamine signal. AID 624464. P14416. potentiation, % (test concentration not listed); in the data active = potentiation above about 50%; inconclusive = mostly about 30% to 49%
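PathHunter D2 cells, attached overnight at 37 deg C, received compound in DMSO plus dopamine at EC20 (50 nM final) for 90 min at 37 deg C. Beta-arrestin recruitment was read as luminescence after 1 h with detection reagent at ambient temperature.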
D2 PAM-2: positive allosteric modulators of human D2 dopamine receptor. P14416. HEK293 T-REx D2, calcium flux, EC20 dopamine potentiation. potentiation, % at 10 µM. 340,000 compounds, 0.34% hits;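 active = potentiation over 3 SD above the plate norm, cut at about 30% in these data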; also: 0% is about no effect
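Potentiation of an EC20 dopamine calcium response is measured in a force-coupled, tetracycline-inducible Hek293 Trex D2 line. Compound-only kinetic reads over 180 s flag agonists before dopamine addition.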
D2 ag-2: human D2 receptor agonism in beta-arrestin assay | P14416 | DiscoveRx PathHunter D2 beta-arrestin, luminescence, 90 min; 100% = 57 uM dopamine signal | activation, % (no concentration beside the values) | 360,000 compounds, 0.084% hits | AID 624465; in the data active = activation above about 40%; inconclusive = between about 15% and that limit
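Agonist mode: compounds alone added to overnight-plated D2 PathHunter cells for 90 min at 37 C, with 57 uM final dopamine (EC100) defining full response. Beta-arrestin recruitment detected by chemiluminescent reagent, read after 1 h at ambient temperature.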
D2 antag: antagonizes the human D2 dopamine receptor; P14416; HEK293 TREx D2 cells, calcium flux, dopamine EC80; inhibition, % at 10 µM; 340,000 compounds, 2% hits; in the data active = inhibition above about 30%; inactive = below that, where a call was filed; also: 0% is about no effect
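Calcium mobilization kinetics were recorded at 1 s intervals in tetracycline-induced HEK293 T-REx D2 cells, first for 180 s after compound addition and then 180 s after EC80 dopamine.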
* = called active by the depositor; ? = inconclusive; . = no result given. Rows were chosen to be rich in hits. Some 2.4% of all compounds tested hit in one or more screens of this group.

SMILES	D2 ag-1	D2 PAM-1	D2 PAM-2	D2 ag-2	D2 antag
CCOC(=O)c1c(C)n(C)c2ccc(OC)c(NC(=O)CCN3CCC(Cc4ccccc4)CC3)c12	0	-16	-32	-3	91*
C=CCNc1sc(C(=O)c2ccc(C)cc2)c(N)c1C#N	0	-4	2	-2	-2
O=C(Nc1cccc(-c2nn[nH]n2)c1)c1ccc(Cl)s1	0	-8	11	-1	2
O=C(NCc1ccccc1)c1onc(CSc2ccc(Cl)cc2)c1C(=O)NCC1CC1	0	-1	-9	0	12
O=C(CNC(=O)c1ccc(Br)o1)NNC(=O)c1n[nH]c(=O)c2ccccc12	0	-13	-11	-3	18
CC(CCN1CCOCC1)c1ccccc1 (centres undefined)	0	-2	1	-2	1
CCc1ccc(NC(=O)CSc2nc(=O)n(Cc3ccccn3)c3c2CCC3)cc1	1	.	11	.	.
FC(F)Oc1ccc(N=C2SCC3CCCCN23)cc1 (centres undefined)	-2	-3	36*	7	7
COCCN1CC(O)=C(c2nc3ccccc3c(=O)[nH]2)C1=N	0	-1	16	-1	38*
CC(=O)Nc1ccc(Oc2ccc(-c3noc(C)n3)cc2)cc1	0	4	-14	1	16
Cn1c(=O)c2ccccc2n(Cc2ccccc2Cl)c1=O	-1	2	7	1	34*
CC(C)OCC(O)Cn1c(N2CCCC2)nc2c1c(=O)[nH]c(=O)n2C (centres undefined)	0	-8	-4	-2	13
CCOc1ccccc1OCCNC1CCCC1	1	-17	-51	-3	62*
O=C1c2cccc3c(O)ccc(c23)C(=O)N1Cc1ccccc1	101*	17	-19	8	34*
Cc1cc(=O)[nH]c(NN=C2CCC(C(C)(C)C)CC2)n1 (centres undefined)	1	-9	32*	-2	2
Cc1cccc(NC(=S)NC(C)CCc2ccccc2)c1 (centres undefined)	0	-4	-21	-3	-14
CCc1ccccc1OCCCN1CCCC1	.	-4	-13	7	.
Cc1[nH]c2ccccc2c1C1C(c2ccccc2)=NN=C(C(C)C)N1O (centres undefined)	0	12	31*	1	6
O=C1CN=C(Nc2ccccc2Cl)N1c1ccccc1	2	1	-5	-5	36*
CC1Cc2nc(SCC(=O)OCc3ccccc3)n(C)c(=O)c2S1 (centres undefined)	-1	-11	35*	-1	-5
CCOc1ccc2[nH]c(=O)c(CN(CCO)Cc3nnnn3CCc3ccccc3)cc2c1	0	-9	-7	-4	39*
COc1ccc(NC(=O)Cn2c(=O)n(Cc3nc(C)no3)c(=O)c3cc4c(cc32)OCO4)cc1	1	.	3	.	.
Brc1cccc(OCCCNC2CCCC2)c1	8	-24	-26	-6	58*
CCn1c(SCC(=O)N/N=C/c2ccc(C)o2)nnc1-c1ccccc1	1	-9	-5	-3	57*
COc1ccc(Cc2noc(CN(C)CCN3CCc4ccccc4C3)n2)cc1OC	2	-22	-23	-2	-32
SMILES	D2 ag-1	D2 PAM-1	D2 PAM-2	D2 ag-2	D2 antag
COc1ccc(C(C)(C)C)cc1NC(=O)c1c(C)noc1C	0	-4	2	2	-1
Cc1ccsc1C1NC(=O)c2ccccc2N1 (centres undefined)	1	-15	33*	1	-9
O=Cc1cc(Cl)ccc1OCCN1CCC(Cc2ccccc2)CC1	1	-15	-19	-2	51*
COc1ccc(NC(=O)NCCN2CCN(c3cccc(Cl)c3)CC2)cc1	0	-10	15	2	36*
CC(C)CSc1nc2ccccc2n1CC(N)=O	0	-4	-24	-1	11
CC(C)CCSc1nc2c(c(=O)[nH]c(=O)n2C)n1CCc1ccccc1	-1	-7	-3	-2	-10
CN=c1scc(-c2ccccc2F)n1/N=C/c1ccc(O)c(O)c1O	0	173*	2	180*	0
c1ccc(Cc2cc[n+](Cc3ccccn3)cc2)cc1	0	-2	9	-2	42*
C[C@@H](O)C(C(=O)N1CCNCC1)n1cc([C@@H](N)CCCCN)nn1 (some centres undefined)	1	-6	13	0	-3
Cc1cccc(OCCCN2CCCCCC2)c1	0	-20	-15	1	40*
COc1ccc(C(=O)NC(=S)N2CCN(c3ccccc3OC)CC2)cc1	0	-14	-11	-4	15
COCCn1c(SCC(=O)Nc2cc(C)on2)nc2ccccc2c1=O	0	-2	11	-3	-9
CCOc1ccc(NC(=O)c2cc(S(=O)(=O)N3CCN(c4ccccc4F)CC3)ccc2F)cc1	0	.	0	.	.
O=C(CCC(=O)Nc1ccc(Br)cc1)N/N=C/c1ccccc1F	0	-6	-1	3	7
CCN1CCN(Cc2ccc(NC(=O)c3ccc(C)c(NC(=O)c4c[nH]c5cc(C(F)(F)F)ccc5c4=O)c3)cc2C(F)(F)F)CC1	-1	0	-4	-2	36*
O=C(Nc1cc([N+](=O)[O-])ccc1N1CCOCC1)c1ccco1	0	-1	11	-3	6
Cc1cc(=O)[nH]c(SCC(=O)Nc2ccc3c(c2)CCC3)c1C#N	0	1	6	5	36*
CCOC(=O)N1CCN(Cc2nc3cc([N+](=O)[O-])ccc3n2CC)CC1	-1	3	-7	2	37*
O=C(NCCN1CCN(c2ccccc2)CC1)c1cccn2c(=O)c3cc(Cl)ccc3nc12	0	-14	6	-2	11
Cc1cccc(C)c1NC(=O)CN1C(=O)C2CC=CCC2C1=O (centres undefined)	0	1	-4	-6	57*
CC(C)(Oc1ccc(Cl)cc1)C(=O)NC1CCCCC1	1	-17	4	2	0
CS(=O)(=O)Nc1ccc(C(=O)N2CCN(c3ccccc3F)CC2)cc1	0	-3	-6	-2	63*
Cn1c(=O)c2sccc2n2c(CCCC(=O)Nc3ccc(F)c(F)c3)nnc12	0	.	22	.	.
CNC(=O)C1CCN(c2nc3ccccc3nc2C(F)(F)F)CC1	0	.	3	.	.
COc1ccc(CN(C)C(=O)C2CSC3(C)CCC(=O)N23)cc1 (centres undefined)	0	10	-2	-2	8
O=C(Nc1cccc(S(=O)(=O)N2CCCCC2)c1)c1ccc(N2CCCC2=O)cc1	0	-8	51*	-2	1
CCCOc1ccc(NC(=O)c2c(-c3ccccc3)noc2C)cc1	0	1	-7	-6	1
